# Assay results published in the supplement of paper PMC11417369.
# The full ranking holds about 25,000 sequences; the median of “ln(normalized median fluorescence intensity)” is about 9.7, and the highest 2% start at about 11. The full list was thinned out, with the highest values kept by preference.
# Tested on: PfAP2-HC AP2 domain (GST-tagged)
# Assay: gcPBM binding intensity (ln(normalized median fluorescence intensity)); higher = stronger DNA binding
# In short: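 Alexa488 anti-GST antibody, scanned at 488 nm, detected GST-tagged P. falciparum DNA-binding domains that had been expressed in E. coli and incubated for 1 h on an Agilent 4 × 180k array. The array carried primer-extended double-stranded 36-bp intergenic genomic probes and negative controls. Binding intensity is the highest Masliner-normalised natural-log median intensity across replicate spots of either orientation of each probe.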
row,Sequence,gcPBM binding intensity (ln)
1,AATACACGCAAACACACACACACACCCACATATATA [CACACA_site638],10.8
2,CTCATTTTTGTACAGGTGCACTTATCGTTACACTAT,9.93
3,AACATACATAAACACACACACACACCCACAGAGACA [CACACA_site4430],11
4,TATGGTATATACAACACACACACATATGTATAAATA [CACACA_site6562],10.5
5,TTAAGCCGCAATATGGGTACATAGGAAGAAGGGGAA [XGTACX_site8397],9.56
6,TAATTAAAATCATATACACACCCATATATATATATA [CACACA_site8524],10
7,TCAATAAAAAAAAACGCACACACAAATATATTCCAT [CACACA_site1223],11
8,GAGAACATTGATACACGTACATAAGTTATAAGTATT [XGTACX_site7665],9.71
9,TATAAATATAAATACACACACACACGCCAAAGCGTA [CACACA_site6181],11
10,ATATATAATATTTATTGTACTATTTTATTTTTATAA [XGTACX_site705],9.62
11,ATAGTATACGGACACACACACACACCGATATATATA [CACACA_site5032],11.2
12,TATAGACAAACACATACATGCATACATACATACATA [TGCATGCA_site273],9.75
13,ATCTTATATGATCACACACACACGCACAAAACAGAA [CACACA_site4913],10.4
14,AAAAGAAAAAGAAAAACACACATAAATATAAATATA [CACACA_site1879],10.2
15,TCATTTTATTTTTTCACACACACATATATATATATA [CACACA_site3333],10.2
16,AAGAAAAACTTTACGTGTACCAAACATCCTGCCAAC [XGTACX_site598],9.91
17,ATATAAATAATATAAATACACACTAAAAAAAATATA [CACACA_site542],9.84
18,TTTAAATAAAAATGGAGTACTCTAAAAAAAAAAAAA [XGTACX_site1233],9.37
19,ATAAAATGAACAAACACACACACATATATATATATA [CACACA_site2402],10.9
20,AAATTGGGGCTTGTTACACACTTAGTGCGAGTTCTA [CACACA_site582],9.75
21,AAAAAATTTATAAAAGCACACAAAATAAAAAAAAAT [CACACA_site8420],9.78
22,ATTTGGCAGAAACACACACACACACCCACCCACATA [CACACA_site589],10.5
23,ATAGACAGCGCACAAACACACAAACACGCACGCACA [CACACA_site6349],10.2

row,Sequence,gcPBM binding intensity (ln)
1,ATATTTATGTAATGTTTGATTTTTTTTTTATGTGTG [CACACA_negctrl_site1422],9.88
2,AAAAAAATAAATAAGACACACACAAAAAAAAAAAAA [CACACA_site8404],11
3,TTTTTTTTTTTTACATGTACTTATTTTAAATATAAA [XGTACX_site805],9.71
4,ACATGTGAACATTCAATGCACACGATGTAATTATAC [CACACA_site14],9.84
5,TACAGATACGGACACACACACACACCCAGACAAAAA [CACACA_site4432],11
6,TCAAAGCACAGATACACACACATATATATATATATA [CACACA_site287],10.1
7,GCCAAAAGGATATGCACACACACACCCATATATATA [CACACA_site2198],10.6
8,AAAACAAACAGACACACACACATATATATATATATA [CACACA_site3655],10.8
9,CCCACAGACGGACACACACACACATATATATATATA [CACACA_site4352],11.1
10,TTTATATTAATTTGTGTAAATGCATATGATGAGCAT [XGTACX_negctrl_site254],9.41
11,CGTAGCCACACTAACACACACAAATATACACAATCA [CACACA_site7379],10.7
12,CATACACATAGACACACACACATATATACCTATATA [CACACA_site6644],10.8
13,TGGTAATACACATACACACACACATACACATATATA [CACACA_site7312],11.4
14,AATAAATAAAAATTATGTACATATATAAAAAATACA [XGTACX_site8581],9.82
15,GATACAAAATGGGGAACACACACATATATATATATA [CACACA_site9278],10.8
16,ACCTATTTCAAACACACACACACACCCACAAACATA [CACACA_site977],10.9
17,GTACCTATTTCATACACACACACACCCAAACAAACA [CACACA_site976],10.5
18,GACAATAAAAAGAAAAGTACATATATAAATTAACCA [XGTACX_site7858],9.65
19,TTTTTTAATATTTATACATGCATGCCGATTACTATA [TGCATGCA_site26],9.87
20,GTTATAGAAGCATTCACACACACACCGACATACACA [CACACA_site4914],10.3
21,AATAATAGAAGCACCCACCCACCACCACCCACACAT [CACACA_negctrl_site1033],10.9
22,TTTAAAACCTTACATACACACAAATATATATATATA [CACACA_site677],10
23,AGCACCCACCAACACACACACACACCCACCCACCCA [CACACA_site8011],11.2

row,Sequence,gcPBM binding intensity (ln)
1,AAAAAAAAAAAAAAAAAAAAACACCCAAAAAAATAT [XGTACX_negctrl_site210],10.1
2,TATAGAAGCATTCACACACACACATACATACACATA [CACACA_site1466],10.6
3,AAGGATATAACATACACACACACACCGATATATATA [CACACA_site6136],10.6
4,AATTAACAAAAACACACACACACACCCACAAAAAAA [CACACA_site517],11.4
5,ATTTCTTATTAAATTACACACAAAGTAAATAAATCT [CACACA_site3924],9.54
6,TAAAATATAAAACACACACACATATATATATATATT [CACACA_site224],10.3
7,AGCAACCCCCTAGCTACACACATATAGATATAAATA [CACACA_site6577],10.6
8,ATCAAATAGAGACACACACACCTAAACATAAAAGAA [CACACA_site7321],10.6
9,TAACTTAAATAATACATACACACATGTACATACAGA [CACACA_site1594],10.2
10,GAATATTAAACAAACACACACACATATATTTATATA [CACACA_site7563],11.1
11,TTTTTTTCTTTTCAAACACACAATTGGTATATATTA [CACACA_site3320],9.81
12,TACGGTTGTTTATTTTGTACGTAAAAAATATATTAT [XGTACX_site8393],9.7
13,TACACGCATGGACACACACACACACCCATATATATA [CACACA_site4522],11
14,TATTAATACGGACACACACACACACTAGATAAAATA [CACACA_site4295],10.8
15,TCTTTTAAACAGTACACACACACATATATATATATA [CACACA_site924],10.7
16,AATACAATTTATAACACACACACAAGAATACCTATA [CACACA_site6705],11.1
17,ATATAAAAAAATAATAAATAAATAAAAAGATTTCTT [XGTACX_negctrl_site110],9.65
18,TGATTATACGCACGCGCACACACAACCAAAAAAAAA [CACACA_site3537],10.2
19,TAATTATATAAATACACACACATACACCCAAATAAA [CACACA_site5819],11.1
20,TTTTAAAGAAAATATTTTATCATTATTTTTTGTACT [CACACA_negctrl_site1648],9.57
21,ACATCAAGCAGACACACACACACACCCACCCACCGA [CACACA_site371],10.7
22,AAAAAACATACATACACACACATAAATATATATATT [CACACA_site2699],10.4
23,TATTTATTTATTTATGCATGCATGAATAATTTTTAC [TGCATGCA_site31],9.62

row,Sequence,gcPBM binding intensity (ln)
1,GTTTGATTAAACTTGACACACATATATATAAATATA [CACACA_site1784],9.65
2,ACAAAACATATATTCTGTACATATATAATGGTGACT [XGTACX_site6796],9.77
3,CATATATACACATACACACACACACGGACACGCACA [CACACA_site6910],10.5
4,ATTATGCACCAACACACACACACACTCCTAAAAAAT [CACACA_site8822],11
5,AATAAAAAAGAATATACACACATAAATATAAAATAT [CACACA_site683],10
6,TATATACTCAAACACACACACACATACACAGACATA [CACACA_site5025],10.7
7,AATATCTAAATAAAGTGTACTTACCTTATTAATTAT [XGTACX_site2276],9.64
8,TTGGCATACAGACACACACACACACCCCCACATATA [CACACA_site590],10.9
9,CAAGAAACAGTGATACGTACACATATATATATATAT [XGTACX_site3229],9.91
10,ATTACTAAAAAATATAAACACACATATATTTTACAT [CACACA_site8633],9.88
11,GCACTAAAAAAATAAACACACAGATTTATATAATAT [CACACA_site1381],9.79
12,TGCACCCACCAACACACACACAACTAAAAAATAATG [CACACA_site2566],10.5
13,ATTCCACTGTTTTAGTGTACTGGTCGTTTTTTTTTT [XGTACX_site1738],9.89
14,GTATCAAAAGAATACACACACACATACCTATAAATA [CACACA_site7737],10.8
15,CTTTCGGTTGGAGAGGTGCGCTTCTCCTTTATAATA,9.61
16,AAAAATTTGGCATACACACACACACGCACACGCACA [CACACA_site6422],10.6
17,TATTCTAATATATGCATACACACAAATGTGAATATA [CACACA_site2143],9.66
18,AAAGAAGGTAAACACACACACACACCGACAAAAAAA [CACACA_site9255],11.5
19,AATGATCAGATATACACACACACAAAAAAAAAAAAA [CACACA_site7806],10.4
20,ATTAATATATTTACCACACACCCATTTCGATTTTAT [CACACA_site3605],10.3
